# Data published in the supplement of paper PMC7366291.
# Counter-ions that a name gives are not always drawn. ± gives the standard deviation or the standard deviation of the averaged measurements.
# System: Danio rerio Tg(wt1b:EGFP) embryo, pronephros
# Assay: glomerular separation, fold change vs DMSO control; higher = glomeruli further apart (abnormal)
# Conditions: 25 µM; exposure: 24-48 hpf
# How it was run: (§1)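 Dechorionated Tg(wt1b:EGFP) zebrafish embryos were exposed to 25 μM compound in 0.5% DMSO, HEPES-buffered E3 with 0.003% PTU, from 24 to 48 hpf at 28.5°C. Pronephroi were imaged dorsally in agarose-filled 96-well plates (470 nm, 10 z-slices). On maximum projections, 16 reference points were set manually in Fiji and a macro computed distances and angles. Values more than 2 SD from the feature mean were excluded. Each feature is a fold change relative to the mean of same-day DMSO controls.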
row,Compound,glomerular separation
1,CN1CCCN(C(c2ccccc2)c2ccc(Cl)cc2)CC1 (centres undefined) [Homochlorcyclizine dihydrochloride],1.08 ± 0.45
2,CC(C)NC[C@@H](O)COc1ccc(CC(N)=O)cc1 [(R)-(+)-Atenolol],0.655 ± 0.16
3,CC(C)OC(=O)C(C)(C)Oc1ccc(C(=O)c2ccc(Cl)cc2)cc1 [Fenofibrate],6.84 ± 3.3
4,NCCc1cc[nH]n1 [Betazole hydrochloride],1.28 ± 0.54

# System: Danio rerio Tg(wt1b:EGFP) embryo, pronephros
# Assay: glomerular width (mean of left and right), fold change vs DMSO control; higher = wider glomerulus
# Conditions: 25 µM; exposure: 24-48 hpf
# How it was run: as §1
row,Compound,glomerular width
1,COC(=O)C1=C(C#N)NC(C)=C(C(=O)OC(C)C)C1c1cccc([N+](=O)[O-])c1 (centres undefined) [Nilvadipine],0.7 ± 0.04
2,NCc1ccc(S(N)(=O)=O)cc1 [Mafenide hydrochloride],1.09 ± 0.019
3,Clc1ccccc1C(c1ccccc1)(c1ccccc1)n1ccnc1 [Clotrimazole],0.861 ± 0.11
4,CCN1CCN(c2cc3c(cc2F)c(=O)c(C(=O)O)cn3C2CC2)CC1 [Enrofloxacin],1.07 ± 0.12
5,Nc1c(Br)cc(Br)cc1CN[C@H]1CC[C@H](O)CC1 [Ambroxol hydrochloride],0.969 ± 0.036
6,CNCC(O)c1ccc(OC(=O)C(C)(C)C)c(OC(=O)C(C)(C)C)c1 (centres undefined) [Dipivefrin hydrochloride],1.04 ± 0.036
7,CCCc1nn(C)c2c(=O)[nH]c(-c3cc(S(=O)(=O)N4CCN(C)CC4)ccc3OCC)nc12 [Sildenafil],0.928 ± 0.045
8,NS(=O)(=O)c1cc2c(cc1Cl)N=C(CSCc1ccccc1)NS2(=O)=O [Benzthiazide],0.919 ± 0.05
9,CC(C)(C(=O)O)c1ccc(C(O)CCCN2CCC(C(O)(c3ccccc3)c3ccccc3)CC2)cc1 (centres undefined) [Fexofenadine hydrochloride],1.12 ± 0.028
10,CC(C)NCC(O)c1ccc(NS(C)(=O)=O)cc1 (centres undefined) [Sotalol hydrochloride],1.03 ± 0.062
11,Cc1ccsc1/C=C/C1=NCCCN1C [Morantel tartrate],1.132 ± 0.011
12,C[C@H](Cc1cc2c(c(C(N)=O)c1)N(CCCO)CC2)NCCOc1ccccc1OCC(F)(F)F [Silodosin],0.985 ± 0.067
13,OCCN1CCN(CCCN2c3ccccc3C=Cc3ccccc32)CC1 [Opipramol dihydrochloride],1.1 ± 0.043
14,CCCCNc1ccc(C(=O)OCCOCCOCCOCCOCCOCCOCCOCCOCCOC)cc1 [Benzonatate],0.897 ± 0.012
15,O=C(COc1ccc(Cl)cc1)N1CCN(Cc2ccc3c(c2)OCO3)CC1 [Fipexide hydrochloride],0.86 ± 0.031
16,C[C@H]1C[C@H]2[C@@H]3CCC4=CC(=O)C=C[C@]4(C)[C@@]3(F)[C@@H](O)C[C@]2(C)[C@@]1(O)C(=O)CO [Betamethasone],1.17 ± 0.088
17,Cc1ccc(NC(=O)c2ccc(CN3CCN(C)CC3)cc2)cc1Nc1nccc(-c2cccnc2)n1 [Imatinib],0.9892 ± 0.0063
18,c1ccc2c(CC3=NCCN3)cccc2c1 [Naphazoline hydrochloride],1 ± 0.0079
19,CN(N=O)C(=O)N[C@@H](C=O)[C@@H](O)[C@H](O)[C@H](O)CO [Streptozotocin],1.06 ± 0.047
20,Nc1nc(F)nc2c1ncn2[C@@H]1O[C@H](CO)[C@@H](O)[C@@H]1O [Fludarabine],0.997 ± 0.061

row,Compound,glomerular width
1,"C[C@](N)(Cc1ccc(O)c(O)c1)C(=O)O [Methyldopa (L,-)]",1.02 ± 0.081
2,NC(Cc1cc(I)c(Oc2cc(I)c(O)c(I)c2)c(I)c1)C(=O)O (centres undefined) [Thyroxine (L)],1.07 ± 0.046
3,CCCC(CCC)C(=O)O [Valproic acid],0.725 ± 0.057
4,Cn1c(=O)c2c(ncn2CC(=O)O)n(C)c1=O [Acefylline],1 ± 0.029
5,CO[C@@]1(NC(=O)CSCC#N)C(=O)N2C(C(=O)O)=C(CSc3nnnn3C)CS[C@@H]21 [Cefmetazole sodium salt],1.004 ± 0.0038
6,O=C(O)COC(=O)Cc1ccccc1Nc1c(Cl)cccc1Cl [Aceclofenac],1 ± 0.16
7,CCC1=C(C)CN(C(=O)NCCc2ccc(S(=O)(=O)NC(=O)N[C@H]3CC[C@H](C)CC3)cc2)C1=O [Glimepiride],1.02 ± 0.06
8,Nc1nnc(-c2cccc(Cl)c2Cl)c(N)n1 [Lamotrigine],0.999 ± 0.016
9,CCN(CC)C(=O)/C(C#N)=C/c1cc(O)c(O)c([N+](=O)[O-])c1 [Entacapone],0.938 ± 0.17
10,CCCC1O[C@@H]2C[C@H]3[C@@H]4CCC5=CC(=O)C=C[C@]5(C)[C@H]4[C@@H](O)C[C@]3(C)[C@]2(C(=O)CO)O1 (some centres undefined) [Budesonide],1.29 ± 0.049
11,CC(C)C(=O)Nc1ccc([N+](=O)[O-])c(C(F)(F)F)c1 [Flutamide],1.12 ± 0.03
12,NS(=O)(=O)c1cc2c(cc1C(F)(F)F)NC(Cc1ccccc1)NS2(=O)=O (centres undefined) [Bendroflumethiazide],0.896 ± 0.043
13,CCN(CC)C(=O)C1(c2ccccc2)CC1CN (centres undefined) [Milnacipran hydrochloride],1.19 ± 0.037
14,COc1ccc2cc([C@H](C)C(=O)O)ccc2c1 [Naproxen],0.9508 ± 0.0065
15,CC(Oc1c(Cl)cccc1Cl)C1=NCCN1 (centres undefined) [Lofexidine],0.9921 ± 0.0057
16,CC(C)NC(=N)NC(=N)Nc1ccc(Cl)cc1 [Proguanil hydrochloride],0.978 ± 0.0098
17,CN1CCCN(C(c2ccccc2)c2ccc(Cl)cc2)CC1 (centres undefined) [Homochlorcyclizine dihydrochloride],0.975 ± 0.015
18,CC(C)NC[C@@H](O)COc1ccc(CC(N)=O)cc1 [(R)-(+)-Atenolol],0.977 ± 0.036
19,CC(C)OC(=O)C(C)(C)Oc1ccc(C(=O)c2ccc(Cl)cc2)cc1 [Fenofibrate],0.648 ± 0.076
20,NCCc1cc[nH]n1 [Betazole hydrochloride],0.9705 ± 0.0028
